Shown are actives, neighbours in structure and some others; about 18% of the full set was active somewhere.
DT40 TDP1 no CPT: qHTS for Inhibitors of human tyrosyl-DNA phosphodiesterase 1 (TDP1): qHTS in cells in absence of CPT | DT40 Tdp1-/- hTDP1 cells, no CPT, ATP luminescence, 48 h | Potency, µM (highest dose often 46.2 µM), inactives show top-dose activity change, negative = growth inhibition, most hits filed as inhibitors | hit rate 15% among 420,000; note: potency is the fitted concentration of half-maximal effect; nearly all actives have a fitted effect of over 55% in size
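Stably hTDP1-transfected Tdp1-null chicken DT40 cells were treated with library compounds minus camptothecin and grown for at least 48 hr at 37 °C, after which cellular ATP was quantified by luminescence.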
LDHA block: qHTS assay for inhibitors of human lactate dehydrogenase. activity change, % (values are at about 110 or 230 µM). AID 1347041, 2019. purified LDHA, NADH/diaphorase-resazurin fluorescence; hits give low values. hit rate 0.15% among 480,000; in the data active = activity change below about -30%; inconclusive = mostly about -25% to -30%;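 note: plate controls were DMSO wells for no effect and wells without enzyme for full effect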
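Resorufin fluorescence (ex540/em590), read at 0 and 20 min after diaphorase/resazurin addition, reports the NADH left after a 5 min room-temperature reaction of 2 nM human LDH5 with 0.06 mM NADH and 0.2 mM pyruvate.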
VP16 counter: VP16 counterscreen qHTS for inhibitors of ROR gamma transcriptional activity; Drosophila S2 Gal4-VP16 UAS-luciferase, luminescence, 20 h; Potency, µM (series often up to 53.6 µM), without a hit: top-dose activity, negative = inhibition, actives largely listed as inhibitors; hit rate 3.5% among 310,000;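 note: Gal4-VP16 expression switched on by copper sulfate through the metallothionein promoter; potency is the fitted concentration of half-maximal effect; nearly all actives have a fitted effect of over 50% in size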
IL1B secr inh: qHTS for Inhibitors of Inflammasome Signaling: IL-1-beta AlphaLISA Primary Screen; hit rate 4.7% among 360,000; AID 743279, 2014; THP-1 LPS/ATP IL-1B secretion, AlphaLISA, 16 h; hits give low values; activity change, % at 57.5 µM; in the data active = activity change below about -50%; inconclusive = mostly about -30% to -49%
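THP-1 cells pretreated 1 hr with compounds (up to 57.5 uM final), then stimulated with LPS (250 ng/mL final) plus ATP (1.25 mM final); secreted IL-1B measured by AlphaLISA after 16 hr, decreased signal indicating inhibition.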
DT40 TDP1 CPT: qHTS for Inhibitors of human tyrosyl-DNA phosphodiesterase 1 (TDP1): qHTS in cells in presence of CPT | chicken DT40 Tdp1-/-;hTDP1 cells + 20 nM CPT, ATP luminescence, 48 h | Potency, µM (top dose mostly 46.2 µM), for inactives: top-dose activity change, negative = growth inhibition, hits mostly inhibitors | hit rate 12% among 420,000 | AID 686979, 2013; note: potency is the fitted concentration of half-maximal effect; nearly all actives have a fitted effect of over 55% in size
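Cell growth measured by CellTiter-Glo luminescence after a minimum 48 h, 37 C compound exposure with 20 nM CPT in Tdp1-knockout DT40 cells stably expressing hTDP1, seeded 400/well; qHTS titration format.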
RORg inh: qHTS for inhibitors of ROR gamma transcriptional activity; hit rate 5.4% among 310,000; AID 2551, 2010; Potency, µM (highest dose often 53.6 µM), for inactives: at the top dose activity change, negative = inhibition, actives largely listed as inhibitors; Nuclear receptor ROR-gamma (Mus musculus), P51450; Drosophila S2 Gal4-RORgamma UAS-luciferase reporter, 20 h; note: potency is the fitted concentration of half-maximal effect; nearly all actives have a fitted effect of over 60% in size
Target sequence (P51450 whole entry, looked up, the tested form may be a part): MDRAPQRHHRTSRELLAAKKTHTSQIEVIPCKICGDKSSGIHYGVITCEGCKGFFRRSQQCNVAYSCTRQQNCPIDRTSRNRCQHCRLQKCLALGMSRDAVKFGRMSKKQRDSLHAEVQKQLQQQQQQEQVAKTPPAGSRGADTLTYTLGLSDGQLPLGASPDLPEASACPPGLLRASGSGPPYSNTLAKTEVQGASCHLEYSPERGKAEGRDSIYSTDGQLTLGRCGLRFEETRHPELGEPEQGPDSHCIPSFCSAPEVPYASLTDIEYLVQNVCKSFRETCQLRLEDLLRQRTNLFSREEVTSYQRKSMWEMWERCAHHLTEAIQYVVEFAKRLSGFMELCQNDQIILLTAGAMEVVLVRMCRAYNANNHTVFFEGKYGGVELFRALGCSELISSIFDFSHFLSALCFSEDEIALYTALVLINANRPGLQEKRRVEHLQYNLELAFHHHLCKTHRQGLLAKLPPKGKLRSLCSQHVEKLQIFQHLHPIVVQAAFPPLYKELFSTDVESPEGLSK
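A Gal4/UAS one-hybrid system in insect cells: metallothionein-promoter Gal4–ROR gamma fusion plus Photinus luciferase reporter. Copper sulfate 700 uM final, 20 hr ambient incubation, luminescent detection after 10 min with reagent.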
An asterisk follows results filed as active; ? = inconclusive; nt = not tested or not shown. Unless noted, calls come from the whole dose curve; as a rule, active = well fitted curve in the direction sought with a large enough effect; inconclusive = small, poorly fitted or top-dose-only effect, or another doubt; inactive = no such curve, though single readings can be large; an effect the other way counts as inactive or inconclusive. Unless noted, % is set by controls: 0 for no effect and ±100 for the full control effect.

SMILES	DT40 TDP1 no CPT	LDHA block	VP16 counter	IL1B secr inh	DT40 TDP1 CPT	RORg inh
Cn1cc(S(=O)(=O)N2CCC(C(=O)Nc3cccc(Br)c3)CC2)cc1C(N)=O	nt	-8.6	nt	nt	nt	nt
O=C(CNC(=O)C1CCC(CNS(=O)(=O)c2ccc(F)cc2)CC1)NCc1ccccn1 (stereo not drawn)	nt	1.2	nt	nt	nt	nt
COc1ccc(/C=C(\C#N)C(=O)N2CCOCC2)cc1	nt	10.5	nt	nt	nt	nt
CCC1CCCCN1C(=S)NC(=O)c1ccc([N+](=O)[O-])cc1 (stereo not drawn)	?	-6.3	0.282µM*	0.0	?	0.251µM*
CN(CC(=O)NCc1ccccc1)CC(=O)Nc1ccc(Cl)c(C(F)(F)F)c1	18.4µM*	0.4	nt	-11.2	14.6µM*	nt
NNC(=O)c1oc2nc(-c3ccc(Cl)cc3)cc(-c3ccccc3)c2c1N	-28.9%	-8.4	4.0%	-81.9*	?	-22.3%
CC(=O)Nc1cc(C(=O)COC(=O)c2cccc3ccccc23)ccc1O	nt	2.5	nt	nt	nt	nt
Fc1ccc(NCc2ccc(Br)cc2)c(F)c1	nt	7.0	nt	nt	nt	nt
CCOC(=O)N1CCN(C(=O)CCN2C(=O)/C(=C\c3ccccc3OC)SC2=S)CC1	23.1µM*	-2.1	3.0%	20.5	23.1µM*	-39.9%
O=C(CCc1ccccc1)n1nc(-c2ccccc2)nc1NCc1ccco1	2.0%	-0.4	6.7%	9.6	-29.9%	?
Cc1nc(-c2ccc(CNC(=O)c3cnccn3)s2)cs1	nt	-7.9	nt	nt	nt	nt
O=C(Nc1ccc(F)cc1)C1CC(=O)N(Cc2ccccn2)c2nc3ccccc3n21 (stereo not drawn)	nt	-4.2	nt	nt	nt	nt
C/C(=N\NC(N)=S)C1C2C3CC4C5CC(C42)C1C53 (stereo not drawn)	10.3µM*	-2.0	?	-19.1	?	1.12µM*
O=C(Nc1cccc(C(F)(F)F)c1)c1cc2c(=O)c3ccccc3oc2nc1C(F)(F)F	29.1µM*	-1.4	-0.6%	-0.6	?	2.0%
CC(C)OC(=O)C(CC(=O)O)N1CCCC1 (stereo not drawn)	nt	-19.8	nt	nt	nt	nt
Clc1ccccc1-c1noc(-c2cccc(Br)c2)n1	nt	0.2	nt	nt	nt	nt
Nc1ccc(C(=O)N/N=C/c2cn(Cc3ccc(F)cc3)c3ccccc23)cc1	-9.5%	-6.3	?	?	-26.5%	-141.5%
c1nc(NC2CCCCCC2)c2[nH]cnc2n1	23.1µM*	0.5	-19.2%	-3.1	10.3µM*	?
COc1cccc(/C=N/NC(=O)C(=O)NCc2cccnc2)c1O	?	15.7	?	34.4	?	11.2µM*
CC(OC(=O)c1snc(C(=O)NC2CCCCC2)c1N)C(=O)NC(C)(C)C (stereo not drawn)	12.6µM*	-2.1	?	0.0	14.1µM*	?
COC(=O)c1c(C)oc2c1cc(NS(=O)(=O)c1ccc(OC)cc1)c1ccccc12	nt	23.6	nt	nt	nt	nt
COc1cc(/C=N/NC(=O)CC2(C)OCCO2)cc(Br)c1O	-7.2%	0.5	-4.4%	-2.9	-8.3%	-7.0%
Cc1ccc2cc(C(=O)NC3CCS(=O)(=O)C3)[nH]c2c1 (stereo not drawn)	nt	3.5	nt	nt	nt	nt
CC(C)Oc1cc(F)ccc1-c1cc(C(=O)Nc2ccc(C(C)C)cc2)[nH]n1	14.6µM*	-7.1	nt	5.0	18.4µM*	nt
COc1cccc(-n2nc(C(N)=O)c(O)cc2=O)c1	-20.0%	-5.1	1.6%	11.7	1.6%	-0.5%
CCOC(=O)c1ccc(-c2c(-c3cc(OC)c(OC)c(OC)c3)noc2C)cc1F	1.03µM*	-0.4	1.7%	42.3	1.64µM*	-23.6%
COc1ccc(C(=O)Nc2cccc(NC(C)=O)c2)cc1Br	nt	6.2	nt	nt	nt	nt
COc1cc(=O)n(-c2ccccc2C)nc1C(=O)Nc1cc(Cl)ccc1C	nt	0.4	nt	nt	nt	nt

Bioassay records (PubChem BioAssay)
